Holding throughout (test): DAPPL (digital affinity profiling via proximity ligation, sequencing); 10 mM Tris-HCl pH 7.5, 50 mM NaCl, 1 mM DTT, 4% glycerol, room temperature, 30 min; GST-TFs on glutathione beads, 16-mer random dsDNA library, 0.1% formaldehyde crosslink after washing; high values mean tight binding
Holding throughout (conditions): protein: recombinant; tags: N-terminal GST; dsDNA, one strand shown

The target in one assay is T1, FLI1 (Homo sapiens, UniProt Q01543 1-452).
T1 sequence: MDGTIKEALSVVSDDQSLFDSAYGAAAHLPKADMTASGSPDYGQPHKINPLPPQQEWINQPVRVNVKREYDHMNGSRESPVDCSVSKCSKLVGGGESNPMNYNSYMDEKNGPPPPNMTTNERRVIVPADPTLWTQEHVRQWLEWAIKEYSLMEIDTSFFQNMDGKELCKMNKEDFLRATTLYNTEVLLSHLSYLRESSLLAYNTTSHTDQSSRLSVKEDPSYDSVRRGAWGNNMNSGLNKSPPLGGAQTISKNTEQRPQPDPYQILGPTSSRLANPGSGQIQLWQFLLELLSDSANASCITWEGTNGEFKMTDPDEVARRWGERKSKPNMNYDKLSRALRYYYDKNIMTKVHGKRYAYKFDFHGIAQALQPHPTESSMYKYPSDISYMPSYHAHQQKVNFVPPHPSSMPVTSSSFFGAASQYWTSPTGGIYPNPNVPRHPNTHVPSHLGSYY
The essentials:
(§1)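 After expression in yeast as GST fusions, human transcription factors were bound to glutathione beads, DNA-barcoded and mixed with a tag-only sample. The pools were incubated with 200 nmole of a 16-mer random double-stranded DNA library in Tris/NaCl/DTT/glycerol buffer (30 min, room temperature), washed and crosslinked with 0.1% formaldehyde. Proximity ligation with BsaI/T4 ligase ran for 1 h at 37 °C, before PCR amplification and sequencing on an Illumina NextSeq500. Binding signal is a hexamer's read frequency for a factor divided by its frequency for the tag-only sample.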

The target of a further assay is T2, ELK1 (Homo sapiens, UniProt P19419 1-428).
T2 sequence: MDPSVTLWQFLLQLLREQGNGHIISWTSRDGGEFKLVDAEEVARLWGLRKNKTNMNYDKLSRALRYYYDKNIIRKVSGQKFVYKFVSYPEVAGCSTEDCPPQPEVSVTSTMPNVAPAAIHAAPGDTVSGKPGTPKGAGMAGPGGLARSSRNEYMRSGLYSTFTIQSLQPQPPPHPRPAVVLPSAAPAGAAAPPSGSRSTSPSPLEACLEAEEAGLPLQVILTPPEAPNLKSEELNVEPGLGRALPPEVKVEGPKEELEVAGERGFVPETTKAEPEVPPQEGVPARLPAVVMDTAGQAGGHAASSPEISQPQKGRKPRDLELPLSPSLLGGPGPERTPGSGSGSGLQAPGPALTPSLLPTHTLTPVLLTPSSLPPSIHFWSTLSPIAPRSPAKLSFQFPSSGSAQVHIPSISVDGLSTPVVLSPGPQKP
The essentials: as §1

In a further assay the target is T3, GABPA (Homo sapiens, UniProt Q06546 1-454).
T3 sequence: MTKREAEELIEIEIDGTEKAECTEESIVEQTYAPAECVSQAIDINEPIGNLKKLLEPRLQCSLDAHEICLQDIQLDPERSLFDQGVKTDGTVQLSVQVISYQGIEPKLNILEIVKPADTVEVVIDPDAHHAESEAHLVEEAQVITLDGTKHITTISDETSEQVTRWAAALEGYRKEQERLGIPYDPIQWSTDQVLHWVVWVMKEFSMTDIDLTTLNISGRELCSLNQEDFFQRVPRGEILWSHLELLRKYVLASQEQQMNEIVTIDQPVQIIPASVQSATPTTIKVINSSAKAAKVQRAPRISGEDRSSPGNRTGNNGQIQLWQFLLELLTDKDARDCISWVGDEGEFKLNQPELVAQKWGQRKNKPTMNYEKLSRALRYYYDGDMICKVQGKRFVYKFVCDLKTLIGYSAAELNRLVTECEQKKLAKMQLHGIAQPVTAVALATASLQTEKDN
The essentials: as §1

The next assay deals with T4, ERG (Homo sapiens, UniProt P11308 1-479).
T4 sequence: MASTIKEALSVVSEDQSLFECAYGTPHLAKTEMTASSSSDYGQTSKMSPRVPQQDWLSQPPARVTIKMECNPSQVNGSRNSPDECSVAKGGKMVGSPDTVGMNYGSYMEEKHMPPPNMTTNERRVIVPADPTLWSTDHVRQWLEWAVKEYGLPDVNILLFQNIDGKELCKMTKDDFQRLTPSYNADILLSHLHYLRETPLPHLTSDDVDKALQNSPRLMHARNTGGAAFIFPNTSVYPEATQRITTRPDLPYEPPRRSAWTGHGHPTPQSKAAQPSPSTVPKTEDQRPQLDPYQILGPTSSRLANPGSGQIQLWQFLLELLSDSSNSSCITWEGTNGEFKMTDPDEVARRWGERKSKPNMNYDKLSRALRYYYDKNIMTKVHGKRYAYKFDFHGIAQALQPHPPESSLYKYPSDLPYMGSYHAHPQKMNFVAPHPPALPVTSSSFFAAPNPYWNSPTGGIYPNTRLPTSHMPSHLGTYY
The essentials: as §1

The target in another assay is ELF1 (Homo sapiens, UniProt P32519 1-619). An outline of the steps:
as §1

For a further assay, the target named is T5, EHF (Homo sapiens, UniProt Q9NZC4 1-300).
T5 sequence: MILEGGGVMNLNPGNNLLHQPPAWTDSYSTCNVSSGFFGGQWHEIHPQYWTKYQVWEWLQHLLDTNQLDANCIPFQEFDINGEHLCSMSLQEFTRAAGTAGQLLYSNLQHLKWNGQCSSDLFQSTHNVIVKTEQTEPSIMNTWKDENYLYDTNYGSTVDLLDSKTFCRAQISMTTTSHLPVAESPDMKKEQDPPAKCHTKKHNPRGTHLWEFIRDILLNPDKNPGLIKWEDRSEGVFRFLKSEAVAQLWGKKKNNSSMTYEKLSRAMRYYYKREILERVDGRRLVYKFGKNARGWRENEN
The essentials:
as §1

Another assay deals with SPI1 (Homo sapiens, UniProt P17947 1-270). The essentials: as §1
The target in the next assay is SPIB (Homo sapiens, UniProt Q01892 1-262). An outline of the steps:
as §1

The target in the next assay is T6, ELK3 (Homo sapiens, UniProt P41970 1-407).
T6 sequence: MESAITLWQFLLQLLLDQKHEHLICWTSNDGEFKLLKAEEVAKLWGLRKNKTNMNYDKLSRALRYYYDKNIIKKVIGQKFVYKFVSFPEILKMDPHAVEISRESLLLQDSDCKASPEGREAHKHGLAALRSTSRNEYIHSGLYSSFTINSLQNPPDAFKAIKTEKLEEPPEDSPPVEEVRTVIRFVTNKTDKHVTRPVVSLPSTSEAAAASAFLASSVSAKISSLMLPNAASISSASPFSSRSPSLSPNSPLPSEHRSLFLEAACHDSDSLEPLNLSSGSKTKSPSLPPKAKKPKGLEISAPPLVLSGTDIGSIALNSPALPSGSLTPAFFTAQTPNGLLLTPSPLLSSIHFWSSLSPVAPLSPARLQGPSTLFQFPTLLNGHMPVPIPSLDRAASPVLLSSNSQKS
An outline of the steps: as §1

Sequence of SPIB (Q01892 whole entry): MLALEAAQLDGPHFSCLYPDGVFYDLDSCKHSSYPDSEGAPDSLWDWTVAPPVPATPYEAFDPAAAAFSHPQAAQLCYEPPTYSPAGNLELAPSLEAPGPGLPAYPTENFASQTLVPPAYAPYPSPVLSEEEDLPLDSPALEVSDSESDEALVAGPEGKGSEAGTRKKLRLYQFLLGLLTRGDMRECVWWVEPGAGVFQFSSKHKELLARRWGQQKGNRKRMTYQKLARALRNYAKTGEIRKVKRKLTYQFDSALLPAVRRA
Sequence of ELF1 (P32519 whole entry): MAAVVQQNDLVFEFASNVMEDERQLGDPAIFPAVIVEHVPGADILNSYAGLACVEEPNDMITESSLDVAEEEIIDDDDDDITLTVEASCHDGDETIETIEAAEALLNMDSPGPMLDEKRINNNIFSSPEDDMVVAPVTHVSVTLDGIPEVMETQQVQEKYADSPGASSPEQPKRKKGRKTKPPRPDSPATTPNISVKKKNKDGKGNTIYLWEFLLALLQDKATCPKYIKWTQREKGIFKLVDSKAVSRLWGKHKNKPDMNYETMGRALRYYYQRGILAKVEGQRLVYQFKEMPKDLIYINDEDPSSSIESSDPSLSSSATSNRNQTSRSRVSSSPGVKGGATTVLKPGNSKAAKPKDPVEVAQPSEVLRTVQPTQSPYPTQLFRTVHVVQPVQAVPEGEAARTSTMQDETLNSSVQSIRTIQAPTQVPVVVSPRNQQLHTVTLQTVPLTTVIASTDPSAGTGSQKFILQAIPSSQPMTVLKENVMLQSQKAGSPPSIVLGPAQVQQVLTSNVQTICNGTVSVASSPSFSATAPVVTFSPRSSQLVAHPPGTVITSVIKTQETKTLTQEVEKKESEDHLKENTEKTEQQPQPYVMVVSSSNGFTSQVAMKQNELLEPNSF

On to CCTCCT, for which the binding signal with FLI1 is 1.72 fold enrichment (6-mer frequency, TF over GST control); with ELK1, 1.45 fold enrichment (6-mer frequency, TF over GST control); with GABPA, 1.57 fold enrichment (6-mer frequency, TF over GST control); in the assay with ERG it was 1.45 fold enrichment (6-mer frequency, TF over GST control); in the assay with ELF1, 1.5 fold enrichment (6-mer frequency, TF over GST control); in the assay with EHF, 1.42 fold enrichment (6-mer frequency, TF over GST control). The binding signal in the assay with SPI1 is 1.7 fold enrichment (6-mer frequency, TF over GST control); in the assay with SPIB it was 1.61 fold enrichment (6-mer frequency, TF over GST control); with ELK3, 1.48 fold enrichment (6-mer frequency, TF over GST control).
With CTGGTT, the binding signal was 1.36 fold enrichment (6-mer frequency, TF over GST control) with FLI1; 1.3 fold enrichment (6-mer frequency, TF over GST control) with ELK1; 1.2 fold enrichment (6-mer frequency, TF over GST control) with GABPA; 1.31 fold enrichment (6-mer frequency, TF over GST control) with ERG; 1.31 fold enrichment (6-mer frequency, TF over GST control) with ELF1; 1.18 fold enrichment (6-mer frequency, TF over GST control) in the assay with EHF. Also, the binding signal in the assay with SPI1 was 1.45 fold enrichment (6-mer frequency, TF over GST control); with SPIB it was 1.24 fold enrichment (6-mer frequency, TF over GST control); in the assay with ELK3, 1.21 fold enrichment (6-mer frequency, TF over GST control).
Take CAAAAT: the binding signal is 1.16 fold enrichment (6-mer frequency, TF over GST control) with FLI1; 1.11 fold enrichment (6-mer frequency, TF over GST control) with ELK1; 1.2 fold enrichment (6-mer frequency, TF over GST control) with GABPA; 1.27 fold enrichment (6-mer frequency, TF over GST control) with ERG; 1.18 fold enrichment (6-mer frequency, TF over GST control) with ELF1; 1.16 fold enrichment (6-mer frequency, TF over GST control) in the assay with EHF. In addition, the binding signal is 1.28 fold enrichment (6-mer frequency, TF over GST control) with SPI1; 1.18 fold enrichment (6-mer frequency, TF over GST control) in the assay with SPIB; 1.21 fold enrichment (6-mer frequency, TF over GST control) with ELK3.
On to CAAATA, for which the binding signal in the assay with FLI1 is 1.04 fold enrichment (6-mer frequency, TF over GST control); with ELK1 it was 1.13 fold enrichment (6-mer frequency, TF over GST control); with GABPA, 1.18 fold enrichment (6-mer frequency, TF over GST control); with ERG it was 1.19 fold enrichment (6-mer frequency, TF over GST control); with ELF1, 1.17 fold enrichment (6-mer frequency, TF over GST control); in the assay with EHF, 1.14 fold enrichment (6-mer frequency, TF over GST control). For the same sequence, the binding signal with SPI1 is 1.14 fold enrichment (6-mer frequency, TF over GST control); with SPIB, 1.19 fold enrichment (6-mer frequency, TF over GST control); with ELK3, 1.11 fold enrichment (6-mer frequency, TF over GST control).
In the case of AATTGA, the binding signal was 1.18 fold enrichment (6-mer frequency, TF over GST control) with FLI1; 1.19 fold enrichment (6-mer frequency, TF over GST control) in the assay with ELK1; 1.2 fold enrichment (6-mer frequency, TF over GST control) with GABPA; 1.16 fold enrichment (6-mer frequency, TF over GST control) with ERG; 1.15 fold enrichment (6-mer frequency, TF over GST control) with ELF1; 1.25 fold enrichment (6-mer frequency, TF over GST control) with EHF. Also, the binding signal with SPI1 is 1.16 fold enrichment (6-mer frequency, TF over GST control); in the assay with SPIB, 1.2 fold enrichment (6-mer frequency, TF over GST control); with ELK3, 1.27 fold enrichment (6-mer frequency, TF over GST control).
With CCCAAT, the binding signal was 1.23 fold enrichment (6-mer frequency, TF over GST control) with FLI1; 1.29 fold enrichment (6-mer frequency, TF over GST control) with ELK1; 1.35 fold enrichment (6-mer frequency, TF over GST control) in the assay with GABPA; 1.24 fold enrichment (6-mer frequency, TF over GST control) with ERG; 1.29 fold enrichment (6-mer frequency, TF over GST control) with ELF1; 1.22 fold enrichment (6-mer frequency, TF over GST control) with EHF. Besides, the binding signal is 1.28 fold enrichment (6-mer frequency, TF over GST control) with SPI1; 1.21 fold enrichment (6-mer frequency, TF over GST control) with SPIB; 1.22 fold enrichment (6-mer frequency, TF over GST control) with ELK3.
Consider CCTACG, for which the binding signal was 1.34 fold enrichment (6-mer frequency, TF over GST control) with FLI1; 1.41 fold enrichment (6-mer frequency, TF over GST control) with ELK1; 1.39 fold enrichment (6-mer frequency, TF over GST control) with GABPA; 1.33 fold enrichment (6-mer frequency, TF over GST control) with ERG; 1.32 fold enrichment (6-mer frequency, TF over GST control) with ELF1; 1.35 fold enrichment (6-mer frequency, TF over GST control) with EHF. The binding signal with SPI1 was 1.25 fold enrichment (6-mer frequency, TF over GST control); with SPIB, 1.32 fold enrichment (6-mer frequency, TF over GST control); in the assay with ELK3 it was 1.68 fold enrichment (6-mer frequency, TF over GST control).

(Values after article PMC7862700, “An all-to-all approach to the identification of sequence-specific readers for epigenetic DNA modifications on cytosine”.)
